Source: ChEMBL document CHEMBL2218924, “A broad activity screen in support of a chemogenomic map for kinase signalling research and drug discovery” (Biochem J, 2013)

How the values were obtained:
[1] = molecular target: T1, Testis-specific serine/threonine-protein kinase 1 (Homo sapiens) (UniProt Q9BXA7); conditions: at 1 µM
T1 sequence (whole entry): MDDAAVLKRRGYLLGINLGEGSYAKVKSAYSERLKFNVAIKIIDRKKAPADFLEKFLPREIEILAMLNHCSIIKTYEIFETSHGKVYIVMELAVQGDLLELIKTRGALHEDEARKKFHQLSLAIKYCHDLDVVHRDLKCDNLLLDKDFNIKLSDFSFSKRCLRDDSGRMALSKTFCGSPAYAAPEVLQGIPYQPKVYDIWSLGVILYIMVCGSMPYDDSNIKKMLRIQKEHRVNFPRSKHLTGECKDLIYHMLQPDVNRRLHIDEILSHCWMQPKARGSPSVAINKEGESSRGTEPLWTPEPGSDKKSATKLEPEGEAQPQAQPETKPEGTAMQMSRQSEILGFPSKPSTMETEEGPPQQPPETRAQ

[2] = molecular target: T1, Testis-specific serine/threonine-protein kinase 1 (Homo sapiens); conditions: at 10 µM
[3] = molecular target: T2, Tyrosine-protein kinase Tec (Homo sapiens) (UniProt P42680); conditions: at 1 µM
T2 sequence (whole entry): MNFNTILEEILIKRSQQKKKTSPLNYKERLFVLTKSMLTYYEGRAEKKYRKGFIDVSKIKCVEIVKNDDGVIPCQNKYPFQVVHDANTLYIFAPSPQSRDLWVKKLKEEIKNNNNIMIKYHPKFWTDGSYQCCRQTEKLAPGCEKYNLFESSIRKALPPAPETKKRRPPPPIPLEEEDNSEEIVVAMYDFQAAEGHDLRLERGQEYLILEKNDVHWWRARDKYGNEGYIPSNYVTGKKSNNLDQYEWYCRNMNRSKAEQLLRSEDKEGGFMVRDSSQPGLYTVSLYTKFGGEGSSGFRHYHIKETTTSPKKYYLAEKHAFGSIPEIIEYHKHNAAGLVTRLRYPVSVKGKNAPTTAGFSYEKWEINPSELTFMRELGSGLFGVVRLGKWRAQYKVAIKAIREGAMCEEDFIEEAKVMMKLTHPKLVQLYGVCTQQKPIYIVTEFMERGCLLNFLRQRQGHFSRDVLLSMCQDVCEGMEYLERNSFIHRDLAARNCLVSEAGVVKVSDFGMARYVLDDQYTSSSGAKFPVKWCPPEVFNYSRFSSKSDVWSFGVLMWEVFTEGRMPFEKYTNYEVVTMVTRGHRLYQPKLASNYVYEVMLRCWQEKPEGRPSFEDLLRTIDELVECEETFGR

[4] = molecular target: T2, Tyrosine-protein kinase Tec (Homo sapiens); conditions: at 10 µM
[5] = molecular target: Angiopoietin-1 receptor (Homo sapiens) (UniProt Q02763); conditions: at 1 µM
Chain of Angiopoietin-1 receptor (Homo sapiens) (Q02763 whole entry): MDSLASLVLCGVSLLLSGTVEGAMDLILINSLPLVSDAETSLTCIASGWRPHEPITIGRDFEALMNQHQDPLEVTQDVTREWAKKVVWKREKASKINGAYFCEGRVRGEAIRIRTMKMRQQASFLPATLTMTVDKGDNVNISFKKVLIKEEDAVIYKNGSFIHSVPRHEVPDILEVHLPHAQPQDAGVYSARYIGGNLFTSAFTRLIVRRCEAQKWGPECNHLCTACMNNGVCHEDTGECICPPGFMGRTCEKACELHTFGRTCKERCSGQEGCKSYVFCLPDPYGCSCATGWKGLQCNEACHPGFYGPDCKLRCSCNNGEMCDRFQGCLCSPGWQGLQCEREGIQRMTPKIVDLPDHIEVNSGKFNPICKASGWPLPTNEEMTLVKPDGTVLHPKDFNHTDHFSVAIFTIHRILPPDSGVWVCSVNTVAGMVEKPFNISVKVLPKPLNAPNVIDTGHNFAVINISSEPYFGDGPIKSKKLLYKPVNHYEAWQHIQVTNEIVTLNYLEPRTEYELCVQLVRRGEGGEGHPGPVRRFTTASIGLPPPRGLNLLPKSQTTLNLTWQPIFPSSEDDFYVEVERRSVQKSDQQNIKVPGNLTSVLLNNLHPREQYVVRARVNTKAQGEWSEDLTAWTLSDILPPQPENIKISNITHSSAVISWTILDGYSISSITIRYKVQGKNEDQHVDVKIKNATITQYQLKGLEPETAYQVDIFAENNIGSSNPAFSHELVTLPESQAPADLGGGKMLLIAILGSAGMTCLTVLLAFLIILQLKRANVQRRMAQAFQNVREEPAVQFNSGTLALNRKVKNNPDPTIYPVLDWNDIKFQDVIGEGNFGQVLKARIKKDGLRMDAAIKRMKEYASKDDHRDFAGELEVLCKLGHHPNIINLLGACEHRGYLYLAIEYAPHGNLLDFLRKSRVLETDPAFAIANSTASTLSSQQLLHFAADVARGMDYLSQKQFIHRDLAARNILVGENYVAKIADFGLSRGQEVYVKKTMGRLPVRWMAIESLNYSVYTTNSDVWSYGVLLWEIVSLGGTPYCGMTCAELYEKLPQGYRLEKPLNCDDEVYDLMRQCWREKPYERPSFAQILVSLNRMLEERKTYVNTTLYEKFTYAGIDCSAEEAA

[6] = molecular target: Angiopoietin-1 receptor (Homo sapiens) (UniProt Q02763); conditions: at 10 µM
[7] = molecular target: High affinity nerve growth factor receptor (Homo sapiens) (UniProt P04629); conditions: at 1 µM
Chain of High affinity nerve growth factor receptor (Homo sapiens) (P04629 33-796 limits assumed): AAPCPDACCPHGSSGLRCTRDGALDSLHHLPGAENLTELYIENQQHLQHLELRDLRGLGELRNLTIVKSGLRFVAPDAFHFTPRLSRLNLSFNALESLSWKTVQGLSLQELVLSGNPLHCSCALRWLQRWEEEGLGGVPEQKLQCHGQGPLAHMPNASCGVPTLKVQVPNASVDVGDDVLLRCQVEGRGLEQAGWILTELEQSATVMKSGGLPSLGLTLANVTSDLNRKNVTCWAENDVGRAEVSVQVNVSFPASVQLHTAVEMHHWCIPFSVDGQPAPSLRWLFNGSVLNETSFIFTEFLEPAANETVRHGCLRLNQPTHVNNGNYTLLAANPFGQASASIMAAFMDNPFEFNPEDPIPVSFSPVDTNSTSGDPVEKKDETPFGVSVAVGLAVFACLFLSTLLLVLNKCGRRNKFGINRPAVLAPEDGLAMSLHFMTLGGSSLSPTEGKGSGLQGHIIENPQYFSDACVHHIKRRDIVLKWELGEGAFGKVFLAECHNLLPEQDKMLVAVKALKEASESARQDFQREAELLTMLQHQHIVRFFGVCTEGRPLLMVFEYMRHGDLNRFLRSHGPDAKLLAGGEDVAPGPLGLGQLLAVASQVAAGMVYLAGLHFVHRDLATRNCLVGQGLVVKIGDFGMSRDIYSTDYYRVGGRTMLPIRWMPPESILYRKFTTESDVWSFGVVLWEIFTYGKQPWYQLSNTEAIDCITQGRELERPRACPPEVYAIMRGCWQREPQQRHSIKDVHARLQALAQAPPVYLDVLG

[8] = molecular target: High affinity nerve growth factor receptor (Homo sapiens) (UniProt P04629); conditions: at 10 µM
[9] = molecular target: BDNF/NT-3 growth factors receptor (Homo sapiens) (UniProt Q16620); conditions: at 10 µM
Chain of BDNF/NT-3 growth factors receptor (Homo sapiens) (Q16620 32-822 limits assumed): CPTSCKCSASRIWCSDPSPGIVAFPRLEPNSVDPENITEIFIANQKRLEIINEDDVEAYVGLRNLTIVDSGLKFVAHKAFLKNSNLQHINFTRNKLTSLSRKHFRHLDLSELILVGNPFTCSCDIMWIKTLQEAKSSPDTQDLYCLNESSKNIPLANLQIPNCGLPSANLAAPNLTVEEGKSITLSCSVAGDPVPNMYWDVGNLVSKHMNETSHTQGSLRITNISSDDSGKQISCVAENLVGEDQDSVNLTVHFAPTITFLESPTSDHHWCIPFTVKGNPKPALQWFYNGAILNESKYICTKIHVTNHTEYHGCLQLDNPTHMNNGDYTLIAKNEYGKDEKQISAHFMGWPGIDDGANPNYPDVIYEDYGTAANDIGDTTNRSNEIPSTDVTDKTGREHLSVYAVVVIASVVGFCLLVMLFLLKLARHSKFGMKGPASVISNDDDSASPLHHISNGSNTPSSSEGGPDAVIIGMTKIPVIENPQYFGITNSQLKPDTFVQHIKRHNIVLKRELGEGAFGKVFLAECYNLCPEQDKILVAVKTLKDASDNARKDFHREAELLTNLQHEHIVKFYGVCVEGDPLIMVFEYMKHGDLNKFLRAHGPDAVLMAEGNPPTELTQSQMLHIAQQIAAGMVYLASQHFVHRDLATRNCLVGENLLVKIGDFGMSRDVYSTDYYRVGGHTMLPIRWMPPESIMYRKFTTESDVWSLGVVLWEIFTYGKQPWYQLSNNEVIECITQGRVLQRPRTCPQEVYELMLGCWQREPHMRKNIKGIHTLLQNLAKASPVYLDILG

[10] = molecular target: T3, Tyrosine-protein kinase TXK (Homo sapiens) (UniProt P42681); conditions: at 10 µM
T3 sequence (whole entry): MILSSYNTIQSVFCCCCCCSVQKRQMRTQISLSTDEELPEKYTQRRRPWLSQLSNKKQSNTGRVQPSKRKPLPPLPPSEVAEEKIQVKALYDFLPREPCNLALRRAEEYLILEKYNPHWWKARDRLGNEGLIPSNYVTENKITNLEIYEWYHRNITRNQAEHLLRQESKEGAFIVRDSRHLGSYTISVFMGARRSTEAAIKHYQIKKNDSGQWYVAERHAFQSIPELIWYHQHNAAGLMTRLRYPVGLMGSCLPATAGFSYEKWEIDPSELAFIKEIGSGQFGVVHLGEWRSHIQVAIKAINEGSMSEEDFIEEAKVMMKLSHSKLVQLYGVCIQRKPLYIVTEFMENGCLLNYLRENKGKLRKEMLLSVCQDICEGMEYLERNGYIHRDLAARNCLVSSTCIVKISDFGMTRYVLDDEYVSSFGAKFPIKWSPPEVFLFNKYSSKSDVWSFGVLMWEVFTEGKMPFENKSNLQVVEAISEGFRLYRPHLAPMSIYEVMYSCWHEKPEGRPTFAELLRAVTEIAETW

[11] = molecular target: T4, Serine/threonine-protein kinase ULK2 (Homo sapiens) (UniProt Q8IYT8); conditions: at 1 µM
T4 sequence (whole entry): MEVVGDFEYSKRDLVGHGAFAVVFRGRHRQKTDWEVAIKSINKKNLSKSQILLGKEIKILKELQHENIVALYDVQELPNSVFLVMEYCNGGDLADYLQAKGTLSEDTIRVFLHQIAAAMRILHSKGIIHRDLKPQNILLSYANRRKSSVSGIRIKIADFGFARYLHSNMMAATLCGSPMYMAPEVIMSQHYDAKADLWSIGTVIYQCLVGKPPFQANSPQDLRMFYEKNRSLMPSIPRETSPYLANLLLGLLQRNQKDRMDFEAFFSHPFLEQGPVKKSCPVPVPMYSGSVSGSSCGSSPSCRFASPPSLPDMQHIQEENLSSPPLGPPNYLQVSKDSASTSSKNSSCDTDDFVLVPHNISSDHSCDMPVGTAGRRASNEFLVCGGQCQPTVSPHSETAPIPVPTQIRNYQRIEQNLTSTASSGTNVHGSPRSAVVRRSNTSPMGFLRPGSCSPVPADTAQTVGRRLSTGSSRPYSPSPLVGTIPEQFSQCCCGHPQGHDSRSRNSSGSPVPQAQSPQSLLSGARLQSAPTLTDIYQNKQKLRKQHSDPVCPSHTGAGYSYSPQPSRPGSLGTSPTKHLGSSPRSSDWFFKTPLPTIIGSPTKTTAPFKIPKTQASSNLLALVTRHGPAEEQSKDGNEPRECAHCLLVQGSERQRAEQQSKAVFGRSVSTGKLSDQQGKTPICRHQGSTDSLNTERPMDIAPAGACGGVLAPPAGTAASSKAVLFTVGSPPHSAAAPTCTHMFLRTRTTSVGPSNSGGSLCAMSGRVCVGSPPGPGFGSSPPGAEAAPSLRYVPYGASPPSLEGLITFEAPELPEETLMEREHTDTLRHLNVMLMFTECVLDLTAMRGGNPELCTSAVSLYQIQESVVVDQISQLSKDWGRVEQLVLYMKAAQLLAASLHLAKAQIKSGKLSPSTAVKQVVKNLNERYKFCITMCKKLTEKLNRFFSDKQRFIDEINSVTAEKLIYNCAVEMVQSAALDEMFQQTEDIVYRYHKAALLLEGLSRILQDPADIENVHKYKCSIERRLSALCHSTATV

[12] = molecular target: T4, Serine/threonine-protein kinase ULK2 (Homo sapiens); conditions: at 10 µM
[13] = molecular target: T5, Serine/threonine-protein kinase ULK3 (Homo sapiens) (UniProt Q6PHR2); conditions: at 10 µM
T5 sequence (whole entry): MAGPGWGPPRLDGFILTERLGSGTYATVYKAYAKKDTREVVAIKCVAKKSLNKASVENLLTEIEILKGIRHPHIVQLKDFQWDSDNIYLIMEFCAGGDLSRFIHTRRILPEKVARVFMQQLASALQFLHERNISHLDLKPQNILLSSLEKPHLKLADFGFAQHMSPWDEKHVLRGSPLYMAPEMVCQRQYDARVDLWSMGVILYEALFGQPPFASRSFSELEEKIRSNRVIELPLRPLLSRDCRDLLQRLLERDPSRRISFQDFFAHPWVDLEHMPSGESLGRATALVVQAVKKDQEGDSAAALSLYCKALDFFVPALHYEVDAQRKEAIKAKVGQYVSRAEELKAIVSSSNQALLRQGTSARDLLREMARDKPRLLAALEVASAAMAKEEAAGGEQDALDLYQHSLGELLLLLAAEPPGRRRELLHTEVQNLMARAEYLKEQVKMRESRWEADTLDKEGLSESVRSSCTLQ

[14] = molecular target: Serine/threonine-protein kinase VRK2 (Homo sapiens) (UniProt Q86Y07); conditions: at 1 µM
Chain of Serine/threonine-protein kinase VRK2 (Homo sapiens) (Q86Y07 whole entry): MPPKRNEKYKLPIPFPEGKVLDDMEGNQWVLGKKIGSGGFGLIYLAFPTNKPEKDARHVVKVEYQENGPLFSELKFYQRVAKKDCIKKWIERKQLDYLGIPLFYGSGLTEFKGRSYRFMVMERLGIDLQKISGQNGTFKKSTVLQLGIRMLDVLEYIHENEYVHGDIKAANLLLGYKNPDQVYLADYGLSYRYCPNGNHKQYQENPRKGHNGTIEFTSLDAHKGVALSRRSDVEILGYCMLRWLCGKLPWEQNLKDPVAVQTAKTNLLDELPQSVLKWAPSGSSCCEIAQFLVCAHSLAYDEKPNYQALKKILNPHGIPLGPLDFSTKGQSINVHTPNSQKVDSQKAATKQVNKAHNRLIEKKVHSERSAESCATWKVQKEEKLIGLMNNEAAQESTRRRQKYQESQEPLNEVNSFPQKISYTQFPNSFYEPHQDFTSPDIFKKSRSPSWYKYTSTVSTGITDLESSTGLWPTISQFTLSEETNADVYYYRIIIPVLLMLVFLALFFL

[15] = molecular target: Serine/threonine-protein kinase VRK2 (Homo sapiens) (UniProt Q86Y07); conditions: at 10 µM
[16] = molecular target: BDNF/NT-3 growth factors receptor (Homo sapiens) (UniProt Q16620); conditions: at 1 µM
[17] = molecular target: T3, Tyrosine-protein kinase TXK (Homo sapiens); conditions: at 1 µM
[18] = molecular target: T5, Serine/threonine-protein kinase ULK3 (Homo sapiens); conditions: at 1 µM
[19] = molecular target: Serine/threonine-protein kinase WNK2 (Homo sapiens) (UniProt Q9Y3S1); conditions: at 1 µM;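 note: residual WNK2 kinase activity expressed as percent of uninhibited control, assayed in MOPS buffer at pH 7.0 containing EDTA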
[20] = molecular target: T6, Testis-specific serine/threonine-protein kinase 2 (Homo sapiens) (UniProt Q96PF2); conditions: at 10 µM
T6 sequence (whole entry): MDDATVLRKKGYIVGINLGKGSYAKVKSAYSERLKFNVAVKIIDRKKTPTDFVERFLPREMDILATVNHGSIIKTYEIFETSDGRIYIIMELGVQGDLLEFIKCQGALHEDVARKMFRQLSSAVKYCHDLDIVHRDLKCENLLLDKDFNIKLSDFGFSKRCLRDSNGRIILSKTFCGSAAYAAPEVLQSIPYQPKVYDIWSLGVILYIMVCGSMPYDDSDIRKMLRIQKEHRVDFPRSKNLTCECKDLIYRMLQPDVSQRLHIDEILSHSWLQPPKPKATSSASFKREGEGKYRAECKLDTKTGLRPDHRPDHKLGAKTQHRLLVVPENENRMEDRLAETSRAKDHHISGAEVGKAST

Row | Compound | residual activity [1] | residual activity [2] | residual activity [3] | residual activity [4] | residual activity [5] | residual activity [6] | residual activity [7] | residual activity [8] | residual activity [9] | residual activity [10] | residual activity [11] | residual activity [12] | residual activity [13] | residual activity [14] | residual activity [15] | residual activity [16] | residual activity [17] | residual activity [18] | residual activity [19] | residual activity [20]
1 | Nc1ncnc2c1cnn2-c1ccccc1 | 92% | 87% | 99% | 90% | 73% | 102% | 91% | 83% | 97% | 78% | 101% | 98% | 91% | 102% (inactive) | 90% | – | – | – | – | –
2 | CN(C)S(=O)(=O)c1ccc2c(c1)/C(=C/c1cc3c([nH]1)CCCC3)C(=O)N2 | 91% | 73% | 86% | 80% | 45% | 51% | -2% | -1% | 1% | 90% | 38% | 13% | 6% | – | 91% | 4% | 92% | 11% | 94% (inactive) | –
3 | O=C1NC(=O)C(c2cn(CCCO)c3ncccc23)=C1c1cnccn1 | 97% | 84% | 91% | 73% | 95% | 94% | 80% | 64% | 90% | 86% | – | – | 92% | – | – | 87% | 82% | 93% | – | 59%
